Test results from ChEMBL document CHEMBL4513135, “CO-ADD screening of IQOG CSIS (Spain) compounds”.
Out of some 21,000 compounds screened, fewer than 10 showed an effect of 50% or more. These entries were drawn from the full list. Measured potencies and affinities stand elsewhere.

Test system: Acinetobacter baumannii
Conditions: Concentration 32 ug.mL-1; ASSAY_TEST Inhibition of Bacterial Growth; detection method Absorption (OD600); MEDIA CAMHB; plate type 384well; NBS; CORNING #3640; time 18 hr

| Structure (SMILES) | Inhibition |
| --- | --- |
| C#CCN(C)c1nc(NCCC2CCN(Cc3ccccc3)CC2)c(C#N)cc1C#N.Cl | -7.83% |
| CCOC(=O)C1=C(C)Oc2nc3c(c(N)c2C1c1nccn1C)CCC3 (stereo not given) | 0.84% |
| Nc1nc(N)c(C=O)c(-c2ccccc2)c1C=O | 5.37% |
| Cn1ccnc1C1C2=C(CC(C)(C)CC2=O)Oc2nc3c(c(N)c21)CCCC3 (stereo not given) | -5.19% |
| N#CC1=C(Cl)Oc2c(ccc3ccccc23)C1c1ccc([N+](=O)[O-])cc1 (stereo not given) | -15.4% |
